Bioassay records deposited in PubChem by several laboratories.
An excerpt weighted towards active compounds, which were near 6.6% of everything screened.
Gli-Sufu block: Gli-Sufu pathway antagonism | Sufu-KO-LIGHT fibroblasts, Gli luciferase reporter luminescence | inhibition, % at 5 µM | hit rate 0.74% among 340,000;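 active = inhibition above about 55%, limit read from the data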
MPTP inh: permeability transition pore inhibition. isolated mouse mitochondria, Ca2+ swelling absorbance, 30 min. inhibition, % at 10 µM. hit rate 1.4% among 360,000. AID 602449;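 active = inhibition of 50% or more, scaled per plate between neutral and stimulator controls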
CSC inhib: blocks cancer stem cells. cancer stem cell-like cells viability, luminescence. inhibition, % at 7.5 µM. hit rate 1.1% among 300,000. AID 2717; in the data active = inhibition above about 75%; tested in HMLE shEcad cells
NR3A LBD binder: modulates the human NR3A ligand-binding domain. Tm shift relative to glycine control, % at 25 µM. hit rate 2.5% among 340,000. NR3A LBD differential scanning fluorimetry, Tm shift; 0% = protein alone, 100% = glycine-bound protein. AID 1259313;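 active = melting temperature shift of at least 10% of the positive control shift, at one fixed dose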
Mdm2 MdmX PPI: disrupts the human Mdm2-MdmX interaction. O15151+Q00987. inhibition, % at 8 µM. SaOS-2 split-luciferase Mdm2/MdmX complementation, luminescence. hit rate 3% among 330,000;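 active = inhibition of at least 50% at 8 µM in the primary screen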
Target sequence (O15151 whole entry, looked up): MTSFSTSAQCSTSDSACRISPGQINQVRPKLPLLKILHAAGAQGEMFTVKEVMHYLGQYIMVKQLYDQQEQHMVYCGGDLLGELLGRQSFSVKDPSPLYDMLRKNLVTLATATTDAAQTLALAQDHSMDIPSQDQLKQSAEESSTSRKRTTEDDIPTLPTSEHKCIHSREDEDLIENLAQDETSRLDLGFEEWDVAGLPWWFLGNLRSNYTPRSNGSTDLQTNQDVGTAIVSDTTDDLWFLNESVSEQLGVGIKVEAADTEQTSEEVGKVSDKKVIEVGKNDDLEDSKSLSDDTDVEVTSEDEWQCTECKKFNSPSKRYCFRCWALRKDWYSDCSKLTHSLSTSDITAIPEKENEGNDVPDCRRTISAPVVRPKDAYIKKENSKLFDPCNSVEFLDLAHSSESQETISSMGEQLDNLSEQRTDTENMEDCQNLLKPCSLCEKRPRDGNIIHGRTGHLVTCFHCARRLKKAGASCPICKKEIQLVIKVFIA
Target sequence (Q00987 whole entry, looked up): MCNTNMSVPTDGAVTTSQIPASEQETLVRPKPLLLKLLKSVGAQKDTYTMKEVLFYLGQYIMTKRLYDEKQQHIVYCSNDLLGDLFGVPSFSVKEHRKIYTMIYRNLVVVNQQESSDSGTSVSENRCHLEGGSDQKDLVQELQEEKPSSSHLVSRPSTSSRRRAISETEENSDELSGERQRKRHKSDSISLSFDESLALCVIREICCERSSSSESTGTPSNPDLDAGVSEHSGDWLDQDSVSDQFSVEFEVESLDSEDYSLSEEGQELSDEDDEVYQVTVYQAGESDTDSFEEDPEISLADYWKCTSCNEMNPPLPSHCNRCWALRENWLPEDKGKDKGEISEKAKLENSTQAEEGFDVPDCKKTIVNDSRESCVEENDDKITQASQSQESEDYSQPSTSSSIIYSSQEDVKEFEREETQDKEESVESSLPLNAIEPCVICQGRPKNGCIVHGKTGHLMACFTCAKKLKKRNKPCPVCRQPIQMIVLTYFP
Beta cell apopt: blocks beta cell apoptosis; INS-1E cytokine-induced death, ATP luminescence, 48 h; percent of positive-control rescue, neutral wells zero; protection from apoptosis, % (concentration not given with the values); hit rate 0.8% among 300,000; AID 435005;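 active = Every replicate reaches about 75%, or at least half do and their mean reaches it too, limit read from the data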;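 note: higher means more ATP so stronger rescue from cytokine killing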
Mdm2 MdmX conf: human Mdm2/MdmX binding inhibition, confirmed. shares compounds with Mdm2 MdmX PPI. luminescent assay. inhibition, % at 8 µM. hit rate 55% among 10,000. AID 489028; in the data active = inhibition above about 40%
Full FLuc ctr: full-length luciferase inhibition in Mdm2/MdmX counter-screen; inhibition, % at 8 µM; shares compounds with Mdm2 MdmX PPI; SaOS-2 full-length luciferase counterscreen, luminescence; hit rate 77% among 6,200;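 active = mean inhibition at 8 µM reaching about 37%, which flags the compound as non-specific, limit read from the data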;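 note: p53-null SaOS-2 cells with luciferase driven by a doxycycline-inducible promoter; compound on cells about two nights before reading with doxycycline added after day one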
Gli antag conf: confirmation of Gli-SUFU pathway antagonists; shares compounds with Gli-Sufu block; Sufu-KO-LIGHT cells, Gli luciferase reporter, luminescence; inhibition, % at 5 µM; hit rate 40% among 2,500;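 active = mean inhibition at 5 µM reaching about 45%, limit read from the data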
Gli cytotox: cytotoxic in Gli-SUFU antagonist counter-screen. Sufu-KO-LIGHT cells cytotoxicity, ATP luminescence. hit rate 32% among 2,500. shares compounds with Gli-Sufu block. cytotoxicity, % at 5 µM. AID 651994;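 active = mean cytotoxicity at 5 µM above about 25%, limit read from the data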;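 note: cells exposed to compound overnight for roughly 16 to 18 hours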
Wnt3a counter: Wnt3a reporter inhibition counter-screen. inhibition, % at 6.25 µM. hit rate 20% among 2,500. shares compounds with Gli-Sufu block. Wnt-LIGHT cells, Wnt3a-driven luciferase reporter, luminescence;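 active = mean inhibition above about 25%, limit read from the data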
Numbers stand for hits; - = inactive; . = not tested or not shown.

SMILES	Gli-Sufu block	MPTP inh	CSC inhib	NR3A LBD binder	Mdm2 MdmX PPI	Beta cell apopt	Mdm2 MdmX conf	Full FLuc ctr	Gli antag conf	Gli cytotox	Wnt3a counter
CCN1CCN(C(=O)C(C)Sc2nnc3nc(C)cc(C)n23)CC1 (centres undefined)	-	-	.	-	-	-	.	.	.	.	.
CCCS(=O)(=O)NC(=O)C1(C)CCCN(C(=O)C(C)(C)Oc2ccc(Cl)cc2)C1 (centres undefined)	.	-	.	.	.	.	.	.	.	.	.
COCc1cc(=O)[nH]c(Nc2nc3ccc(C)cc3o2)n1	-	-	.	-	78	80	-	.	63	26	-
Cn1nc(C(=O)Nc2ccc(S(=O)(=O)N3CCCCC3)cc2)c2ccccc2c1=O	-	-	-	-	-	-	.	.	.	.	.
Cc1nn(-c2ccccc2)c(C)c1/C=N/NC(=O)c1cc(-c2cccs2)[nH]n1	-	-	-	-	70	-	56	78	61	60	-
Cc1ccc(-c2nc(-c3ccccc3)no2)c(Cl)c1	67	-	-	-	52	.	62	163	69	80	103
Cc1cc(C)cc(N2C(=O)C=CC2=O)c1	-	-	.	-	.	.	.	.	.	.	.
COc1cc2c(c(OC)c1OC)-c1ccc(OC)c(=O)cc1[C@@H](N(C)CC#CCO)CC2	66	-	-	.	51	-	53	117	58	62	41
COc1cc(-c2noc(C)c2/C=C/c2ccc(OC(C)=O)cc2)cc(OC)c1OC	-	-	109	-	84	-	90	94	69	58	-
C=CCN(c1ccc(C(=O)NCCSc2ccccc2)cc1)S(C)(=O)=O	-	-	-	-	-	-	.	.	.	.	.
O=C(Nc1cccc(F)c1)c1ccccc1	-	-	-	-	-	-	.	.	.	.	.
O=C(NNC(=O)C1CC1c1ccccc1)Nc1ccccc1 (centres undefined)	-	-	-	-	-	-	.	.	.	.	.
CC(=O)N1C(=O)C2(NCC(C)N2)c2ccccc21 (centres undefined)	.	-	.	.	.	.	.	.	.	.	.
CCOc1ccc2c(c1)C(C)=CC(C)(C)N2S(=O)(=O)c1ccc(C)cc1	67	-	.	-	63	.	61	121	64	62	-
S=C(NCCCN1CCOCC1)N1CCN(c2nc(-c3ccc(Cl)cc3)cs2)CC1	-	-	104	-	62	85	-	.	-	-	-
Cc1ccc(CNC(=O)Cc2ccc(-n3cccc3)cc2)cc1	-	-	-	-	-	-	.	.	.	.	.
CCCCc1ccc(NC(=O)C(=O)NCCN2CCN(Cc3ccc([N+](=O)[O-])cc3)CC2)cc1	56	-	-	-	67	-	-	.	-	-	-
CC1=CC(C)(C)N(S(=O)(=O)c2ccc(C)cc2)c2cc(C)ccc21	59	-	-	-	54	-	69	122	58	62	-
Cc1nc2ccccc2n1-c1nc(-c2ccco2)cc(C(F)(F)F)n1	68	-	149	-	77	131	100	-	78	-	77
COC(=O)CCC(=O)NC(=S)Nc1sc(C)c(C)c1C(N)=O	-	-	-	-	61	.	58	91	50	51	-
CC1(C)Cc2c(cnn2-c2ccccc2)C(NC(=O)c2ccc[n+]([O-])c2)C1 (centres undefined)	-	-	-	-	-	-	.	.	-	-	-
COc1cccc(/C=N/NC(=O)C(=O)Nc2ccccc2OC(F)(F)C(F)F)c1O	80	-	108	-	62	82	75	-	72	47	66
